Potency and affinity values are given separately.
Biological target: Protein disulfide-isomerase (Homo sapiens) (UniProt P07237)
Test: PDI inhibitors, insulin aggregation turbidity, dose response, biochemical, absorbance, cherry-picked samples (AID 602350);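 further: 0% = neutral controls and -100% = rutin hydrate positive control wells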
Settings: recombinant PDI insulin aggregation, absorbance 650 nm, 90 min; series mostly up to 19.5 µM; activity change, negative = inhibition: at the top concentration;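 active means absorbance falls by 30% or more versus neutral controls, with a potency fitted within twice the top valid dose; inconclusive means no clear call, values can overlap the other calls; inactive means change opposite to expected direction, plus the rest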

Sequence of Protein disulfide-isomerase (Homo sapiens) (P07237 whole entry, looked up): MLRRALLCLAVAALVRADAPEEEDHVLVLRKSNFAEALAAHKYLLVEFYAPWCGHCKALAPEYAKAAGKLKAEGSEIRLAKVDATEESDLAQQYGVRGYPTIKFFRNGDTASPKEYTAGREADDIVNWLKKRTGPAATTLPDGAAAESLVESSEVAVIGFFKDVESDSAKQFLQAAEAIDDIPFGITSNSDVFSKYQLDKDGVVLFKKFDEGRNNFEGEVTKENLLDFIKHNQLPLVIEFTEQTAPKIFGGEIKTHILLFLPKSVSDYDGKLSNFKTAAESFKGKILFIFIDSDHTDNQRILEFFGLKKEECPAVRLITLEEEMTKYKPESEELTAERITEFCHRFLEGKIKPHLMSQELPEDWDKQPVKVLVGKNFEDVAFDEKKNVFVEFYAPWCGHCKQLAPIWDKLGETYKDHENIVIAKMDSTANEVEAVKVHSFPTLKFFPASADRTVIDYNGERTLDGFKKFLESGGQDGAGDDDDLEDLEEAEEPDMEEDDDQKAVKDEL

Activity change, negative = inhibition, inactive:
O=C(OCc1ccc(-c2ccccc2)cc1)c1cccc(O)c1 -12%
COc1cc(CCC(=O)OCC(=O)Nc2cc(S(=O)(=O)N3CCOCC3)ccc2Cl)cc(OC)c1OC 1.15%
COc1ccc(CN(C)C[C@@H]2Oc3ccc(NC(=O)Nc4ccccc4)cc3CC(=O)N([C@H](C)CO)C[C@@H]2C)cc1 -17.1%
COC(=O)C(Cc1ccc(O)cc1)N1Cc2ccccc2C1=O (centres undefined) -20.3%
COc1ccc(N(Cc2cc3cc(OC)ccc3[nH]c2=O)C(=O)C2CCCO2)cc1 (centres undefined) 4.45%
Cc1ccc(NC2(c3nnnn3CCOC(=O)Nc3ccc(Cl)cc3)CCCCC2)cc1 -1.59% [at 21 µM]
CCCCN(C(=O)C1=CC=CN2CCS(=O)(=O)N=C12)c1ccccc1 0.388%
O=C(NCc1ccncc1)Nc1cc(Cl)ccc1Cl -6.29%
O=C(CCc1ccc(O)cc1)NN=Cc1cc(Br)ccc1O 4.89%
CN(C)c1ccc(NC(=O)CN2C(=O)CC(c3ccccc3)=Nc3ccccc32)cc1 14%
CCOC(=O)c1c(CN2CCOCC2)n(-c2ccccc2)c2ccc(O)cc12 -4.1%
CCOc1ccc2nc(NS(=O)(=O)Cc3ccccc3)sc2c1 9.16%
Cc1ccc(CN(c2ccc(C(=O)Nc3ccc4c(c3)OCO4)cc2)S(C)(=O)=O)cc1 8.91%
Cc1ccc(S(=O)(=O)N(C)c2ccc(OC(=O)COc3ccccc3)cc2)cc1 -1.41%
CC1(C(=O)NS(=O)(=O)c2ccccc2Cl)CCN1C(=O)c1ccccc1CCc1ccccc1 (centres undefined) -3.37%
C=CCn1c(C(CCCC)CC(O)COCC(C)C)n[nH]c1=S (centres undefined) 5.07%
O=C(NC(Cc1c[nH]c2ccccc12)C(=O)N/N=C/c1cccnc1)c1cccs1 (centres undefined) -3.98%
Cc1cc(C)c(C)c(S(=O)(=O)N2CCC(C(=O)N(C)Cc3nc4ccccc4c(=O)[nH]3)CC2)c1C -2.56%
CCOC(=O)c1c(CN2CCOCC2)n(-c2ccccc2)c2cc(Br)c(O)cc12 -9.21%
COCC(=O)N(C)C1(c2nnnn2CCOC(=O)Nc2ccc(Cl)cc2)CCCC1 20.2%
CC1CCc2sc(C(=O)N/N=C/C3CCCCC3)cc2C1 (centres undefined) -2.94%
COCc1[nH][nH]c(=O)c1C=Nc1ccc(F)cc1F 18.6%
C[C@@H]1CN([C@H](C)CO)C(=O)Cc2cc(NC(=O)Nc3ccccc3)ccc2O[C@@H]1CN(C)Cc1ccccc1 7.95% [at 21 µM]
Cc1cccc(NC(=S)NCC23C=CC(O2)C2C(=O)N(c4ccc(Cl)cc4)C(=O)C23)c1 (centres undefined) 19.5%
COc1cc2c(cc1OC)C1C(C(=O)Nc3ccccc3N3CCN(C)CC3)c3ccccc3C(=O)N1CC2 (centres undefined) -4.54%
COc1ccc(C2c3ccc(O)cc3Oc3ncn(CCCO)c(=N)c32)cc1 (centres undefined) -24.8%
CCS(=O)(=O)c1ccc2oc(SCC(=O)NC(C)C3CC4CCC3C4)nc2c1 (centres undefined) 6.54%
CCOc1ccc(CCN2C(=O)C(=O)N([C@@H](CC(C)C)CN3CCC[C@@H]3CN3C(=O)C(=O)NC[C@@H]3Cc3ccccc3)C[C@@H]2Cc2ccc(O)cc2)cc1 -2.66%
CCOc1ccc(C(=O)NCC(=O)OCC(=O)N(C)CC(=O)Nc2ccccc2CC)cc1OCC 14%
CCOC(=O)c1c(CN(C)C)n(-c2ccccc2)c2cc(Br)c(O)cc12 -18.2%
O=C(/C=C/c1ccc(N2CCCCC2)c([N+](=O)[O-])c1)c1ccc(O)cc1 -1.08%
CN(C)c1ccc(/C=C/C(=O)c2ccc(O)cc2)cc1[N+](=O)[O-] -7.14%
O=C1[C@@H]2C(Cc3ccc(O)cc3)NC3(C(=O)Nc4ccc(F)cc43)[C@@H]2C(=O)N1c1ccccc1 (some centres undefined) -19.7%
C[C@H]1CN([C@@H](C)CO)C(=O)Cc2cc(NC(=O)Nc3ccccc3)ccc2O[C@H]1CN(C)Cc1ccccc1 -15%
Cc1nn(CC(=O)NCC2CCCO2)c(C)c1[N+](=O)[O-] (centres undefined) 11.8%
Nc1ccc(C(=O)NN2C(=O)[C@H](Cl)C2c2ccc(Cl)cc2)cc1 (some centres undefined) -2.02%
Cc1ccc(S(=O)(=O)c2ccc(Oc3cccc(C)c3)cc2)cc1 7.71%
CCc1ccc2[nH]c(=O)c(CN(Cc3ccccc3OC)Cc3nnnn3Cc3ccco3)cc2c1 6.81%
CN1C(=O)NC(c2ccccc2)C2=C1CN(c1cccc(C(F)(F)F)c1)C2=O (centres undefined) 12.6%
